Tau fibril ThT = qHTS for Inhibitors of Tau Fibril Formation, Thioflavin T Binding; recombinant tau K18 P301L, heparin-induced fibrillization, ThT fluorescence; actives 2.1% (n = 270,000); AID 1460, 2008; Potency, µM (doses to about 57.4 µM), inactives show top-dose activity, negative = inhibition, usual class: inhibitors; Microtubule-associated protein tau (Homo sapiens), P10636; also: potency is read from the fitted curve at half-maximal effect; nearly all actives have a fitted effect of over 55% in size
Target sequence (P10636 561-689 P618L limits assumed): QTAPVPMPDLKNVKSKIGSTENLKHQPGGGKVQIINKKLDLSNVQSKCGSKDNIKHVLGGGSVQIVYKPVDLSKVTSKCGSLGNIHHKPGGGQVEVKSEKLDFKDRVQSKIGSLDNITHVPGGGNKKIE
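Recombinant human tau K18 fragment […] carrying P301L, 15 uM unlabeled plus 0.24 uM Alexa 594-labeled, was fibrillized with 20 uM heparin in 100 mM sodium acetate pH 7 for 6 hr at 37 C; 30 uM ThT fluorescence read after 1 hr.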
FBPA coupling cs = qHTS Assay for Inhibitors of Fructose-1,6-bisphosphate Aldolase from Giardia Lamblia: Coupling assay counterscreen | coupling enzyme system counterscreen, AmpLite Red fluorescence | activity change, negative = inhibition, % at 58.2 µM, hits read low | actives 0.67% (n = 290,000) | AID 2472, 2010; in the data active = activity change below about -30%
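Counterscreen of the coupled detection system alone, without aldolase: glyceraldehyde-3-phosphate coupling enzymes plus AmpLite Red readout. Compounds at 57.5 uM final, 10 min RT preincubation, 20 min RT reaction, fluorescence 525/598 nm.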
Tau fluor counter = Counterscreen qHTS for Inhibitors of Tau Fibril Formation, Fluorescence Polarization; actives 0.93% (n = 280,000); tau K18 P301L Alexa594 fluorescence, heparin fibrillization; Potency, µM (top dose mostly 57.7 µM), without a hit: at the highest dose activity change, negative = decrease; also: potency is read from the fitted curve at half-maximal effect; nearly all actives have a fitted effect of over 55% in size
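Human tau K18 P301L (15 uM unlabeled, 0.24 uM Alexa 594-labeled) in 100 mM sodium acetate pH 7 with 20 uM heparin, 6 hr at 37 C. ThT 30 uM added, 1 hr ambient; Alexa 594 FP and total fluorescence read at 555/632 nm.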
Sfp PPTase inh = qHTS Assay for Inhibitors of Bacillus subtilis Sfp phosphopantetheinyl transferase (PPTase); 4'-phosphopantetheinyl transferase ffp (Bacillus subtilis), Q9F4F7; Biochemical Sfp PPTase activity, qHTS; Potency, µM, for inactives: largest response in the series, negative = inhibition, hits mostly inhibitors; actives 3.5% (n = 310,000); AID 1490, 2009;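 also: the enzyme is Sfp with the accession as filed and its product quenches rhodamine fluorescence; potency is read from the fitted curve at half-maximal effect; 0% = enzyme reaction without inhibitor and -100% = no enzyme wells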
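Fluorescence-quenching assay with 15 nM Sfp, 5 uM rhodamine-CoA and 12.5 uM BHQ-2-labelled ybbR peptide in pH 7.6 Hepes/MgCl2 buffer. Enzyme was pre-incubated with compound for 15 min at room temperature. Rate was taken from the 30-min fluorescence change (525/598 nm).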
G9a inh = qHTS Assay for Inhibitors of Histone Lysine Methyltransferase G9a | G9a H3K9 monomethylation, AlphaScreen, 2 h | actives 8.8% (n = 350,000) | AID 504332, 2011 | Potency, µM (top dose mostly 102 µM), inactives show at the top dose activity, negative = inhibition, actives largely listed as inhibitors | Histone-lysine N-methyltransferase EHMT2 (Homo sapiens), Q96KQ7; also: potency is read from the fitted curve at half-maximal effect; nearly all actives have a fitted effect of over 75% in size
Target sequence (Q96KQ7 913-1193 limits assumed): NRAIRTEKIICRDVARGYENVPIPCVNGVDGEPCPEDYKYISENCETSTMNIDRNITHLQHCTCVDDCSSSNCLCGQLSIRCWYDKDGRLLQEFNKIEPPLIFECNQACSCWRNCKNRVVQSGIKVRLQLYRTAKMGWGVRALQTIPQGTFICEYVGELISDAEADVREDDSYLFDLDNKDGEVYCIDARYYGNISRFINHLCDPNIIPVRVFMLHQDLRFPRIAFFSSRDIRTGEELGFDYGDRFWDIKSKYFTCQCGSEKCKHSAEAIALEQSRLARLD
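Methyltransferase reactions run at room temperature for 2 h (20 nM enzyme, 500 nM biotin-H3K9 peptide, 20 uM SAM) after a 15 min compound preincubation; product detected by AlphaScreen beads and anti-H3K9me1 antibody.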
Tau fibril FP = qHTS for Inhibitors of Tau Fibril Formation, Fluorescence Polarization. actives 0.39% (n = 280,000). AID 1468, 2008. Potency, µM (series often up to 57.7 µM), for inactives: top-dose activity, negative = inhibition, usual class: inhibitors. K18 P301L tau heparin fibrillization, Alexa594 FP, 6 h. Microtubule-associated protein tau (Homo sapiens), P10636; also: potency is read from the fitted curve at half-maximal effect; nearly all actives have a fitted effect of over 55% in size
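Read-out: fluorescence polarization of Alexa 594-labeled tau (0.24 uM), 555 nm excitation, 632 nm emission. Mixtures held 15 uM unlabeled K18 P301L, compound and 20 uM heparin, pH 7 acetate buffer, incubated 6 hr at 37 C.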
* hit, by the source's call; ? = inconclusive; · = not tested or not shown; [ ] = dose if it differs, or a comment. This is a sample that favours compounds with a hit; in the whole collection about 11% have one here. Unless noted, calls follow the shape of the dose curve; as a rule, active = well fitted curve in the direction sought with a large enough effect; inconclusive = small, poorly fitted or top-dose-only effect, or another doubt; inactive = no such curve, though single readings can be large; an effect the other way counts as inactive or inconclusive. Unless noted, % is scaled to controls: 0 for no effect and ±100 for the full control effect.

SMILES	Tau fibril ThT	FBPA coupling cs	Tau fluor counter	Sfp PPTase inh	G9a inh	Tau fibril FP
COc1ccc2c(-c3ccccc3)cc(SC(C)C(N)=O)nc2c1 (centres undefined)	?	-2	-24%	-19%	13µM*	-16%
Cc1onc(-c2ccccc2)c1C(=O)Nc1nnc(COc2ccc(Cl)cc2)s1	?	-1	-27%	7.1µM*	?	?
CN(C)NC(=S)Nc1cccc(Cl)c1	-4%	0	1%	13%	-4%	5%
Cc1ccc(S(=O)(=O)C(C#N)c2nc3ccccc3nc2N2CCCC2)cc1 (centres undefined)	?	-30*	-25%	?	?	0%
CC(C)Cc1ccc(CN2CCCC(NC(=O)CCN3CCCCC3=O)C2)cc1 (centres undefined)	·	0	·	6%	-9%	·
N#CC1=C(S)N=C(N)C(c2nc(-c3ccccc3)cs2)C12CCCC2 (centres undefined)	28µM*	-1	?	?	-43%[59 µM]	?
Nc1nc(Nc2cccc(Cl)c2)sc1C(=O)c1ccc(F)cc1	?	·	8.9µM*[quencher]	·	-8%[59 µM]	?
O=C(CNC(=O)c1ccccc1C(F)(F)F)N/N=C/c1cccs1	·	-4	·	20%	-2%[59 µM]	·
O=C(CCSc1nnc(-c2ccncc2)o1)Nc1cccc2ccccc12	?	-2	-12%	6%	10%[59 µM]	-15%
Cc1ccc(S(=O)(=O)c2nc(Nc3ccccc3N3CCOCC3)sc2Cl)cc1	10%	·	-24%	-8%	-2%[0.501 µM]	7%
CCOC(=O)c1ccc2c(c1)C1C=CCC1C(C(=O)O)N2 (centres undefined)	?	-4	?	?	3.2µM*	?
Cc1ccc(-n2c3c(c(=O)[nH]c2=O)C(NC(=O)c2ccccc2F)(C(F)(F)F)C(=O)N3)cc1C (centres undefined)	-1%	·	-11%	·	7%[59 µM]	?
O=C(O)c1cccc(-n2sc3ccccc3c2=O)c1	·	·	·	·	7%[0.501 µM]	·
CCOc1ccccc1NC(=O)c1cnc2n(c1=O)CCS2	-10%	1	?	2%	79µM*	?
CCCn1c(N/N=C\C=C\c2ccccc2)nc2c1c(=O)[nH]c(=O)n2C	?	0	-13%	-24%	-44%	19%
CCCCCCCCCn1c2c(c(=N)c3c1CCC3)CCC2	-13%	0	3%	-8%	?	4%
Oc1ccccc1-n1c(-c2ccccc2)ccc1-c1ccccc1	-15%	-1	?	-21%	24%[12.7 µM]	-3%
CC1=C(C)/C(=N/OC(=O)c2cccc([N+](=O)[O-])c2)C=CC1=O	?	-8	-18%	18%	10µM*	-8%
COC(=O)C/C=N/N=C1/NC(=O)/C(=C/C(=O)O)S1	?	-16	-13%	?	45µM*	-20%
O=C(NC1CC(=O)N(c2ccccc2)C1)c1cccs1 (centres undefined)	-1%	·	1%	·	12%[59 µM]	-4%
CCN(C(=O)Nc1cn(CC(C)C)c(=O)c2ccccc12)c1cc(C)ccc1C	-6%	·	-7%	·	-5%[59 µM]	2%
O=C1C(=O)N(c2ccccc2)C(c2ccccc2[N+](=O)[O-])/C1=C(\O)c1ccccc1 (centres undefined)	?	-4	-16%	13µM*	?	-2%
COc1ccc(-c2csc(Nc3ccccc3)[n+]2Cc2ccccc2)cc1	-13%	1	-22%	-15%	16µM*	0%
Cc1ccc(S(=O)(=O)Nc2nc3ccc(S(C)(=O)=O)cc3s2)cc1	-8%	16	6%	8%	?	3%
